# Results filed as inconclusive are left out. Where a call stands in place of a potency, no number is given. A number with no mark means an inactive call. Calls of active or inactive are those of the source. Calls follow the shape of the dose curve; as a rule, active = well fitted curve in the direction sought with a large enough effect; inconclusive = small, poorly fitted or top-dose-only effect, or another doubt; inactive = no such curve, though single readings can be large; an effect the other way counts as inactive or inconclusive.
# Columns and labels:
# [1] = molecular target: Lysine-specific demethylase 5B (Homo sapiens) (UniProt Q9UGL1); assay: Optimization screen for KDM5B Histone Demethylases FDH coupled qHTS against the LOPAC library (AID 1347166); conditions: KDM5B demethylation, FDH-coupled NADH fluorescence (FDH is formaldehyde dehydrogenase); series mostly up to 57.5 µM
# Outline: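 KDM5BDeltaAP (200nM final) preincubated 10 min with compound, then 12.5uM H3K4Me3, 25uM a-ketoglutarate, ascorbate, Fe(II), NAD+ and FDH added; 50mM HEPES pH 7.5, 0.01% Tween-20. NADH fluorescence (340/450 nm) change over 30 min, room temperature.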
# [2] = tested on: Zika virus NS2B-NS3 protease (unlinked complex); assay: Primary screen GU Rhodamine qHTS for Zika virus inhibitors: Unlinked NS2B-NS3 protease assay (AID 1347159); conditions: Recombinant ZIKV NS2B-NS3 protease, Rhodamine110 substrate fluorescence; series mostly up to 107 µM; also: nearly all actives have a fitted effect of over 60% in size; also: potency is read from the fitted curve at half-maximal effect
# Outline: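 Percent inhibition derives from the 15-min fluorescence change (ex 480, em 540 nm), normalized to no-enzyme and no-inhibitor wells. Reactions contained 25 nM NS2B-NS3 complex and 1.5 microM substrate in 10 mM Tris-HCl pH 8.0.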
# [3] = tested on: Zika virus NS2B-NS3 protease (linked construct); assay: Primary screen NINDS Rhodamine qHTS for Zika virus inhibitors (AID 1347160); conditions: purified NS2B-NS3 protease, Rhodamine110 substrate fluorescence; series mostly up to 57.1 µM; also: nearly all actives have a fitted effect of over 55% in size; also: potency is read from the fitted curve at half-maximal effect
# Outline: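 In 10 mM Tris-HCl pH 8.0 containing 0.01% Tween 20, linked NS2B-NS3 protease (25 nM final) is exposed to test compounds for 15 min. Cleavage of 1.5 microM Rhodamine110 substrate is tracked by fluorescence over 15 min.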
# [4] = Confirmatory screen NINDS Rhodamine qHTS for Zika virus inhibitors (AID 1347161); conditions: purified enzyme assay, Rhodamine110 substrate fluorescence, 15 min; series mostly up to 38.1 µM; also: nearly all actives have a fitted effect of over 60% in size; also: potency is read from the fitted curve at half-maximal effect;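 as to activity change, negative = inhibition: purified Zika NS2B-NS3 protease with linked NS2B cofactor domain and Rhodamine110 peptide substrate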
# Outline: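 Purified linked NS2B-NS3 protease (NS2B hydrophilic domain joined to NS3 protease by flexible linker), 25 nM in 10 mM Tris-HCl pH 8.0, 0.01% Tween 20. Compounds titrated, 15 min preincubation at room temperature; 1.5 microM Rhodamine110 substrate, FITC fluorescence change over 15 min.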
# [5] = Vero cells viability qHTS for Zika virus inhibitors (AID 1347167); conditions: cytotoxicity counter-screen (Zika); series mostly up to 45.9 µM
# Outline: (§1)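 Compounds were tested in concentration series on cells grown in DMEM containing 4% FBS. After 24 to 48 hours, cellular ATP was measured by luminescence with CellTiter Glo.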
# [6] = HepG2 cells viability qHTS for Zika virus inhibitors (AID 1347168); conditions: Zika counter-screen; series mostly up to 45.9 µM
# Outline: as §1
# [7] = Tertiary RLuc qRT-PCR qHTS assay for Zika virus inhibitors (AID 1347169); conditions: infected Vero cells, reporter luminescence, 48-72 h; series mostly up to 45.9 µM; also: top concentration of the series differs between compounds; nearly all actives have a fitted effect of over 55% in size
# Outline: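 Orthogonal cell-based infection assay using recombinant ZIKV-RLuc (Cambodian) in Vero cells; compound added prior to virus at MOI 1-2. Incubation lasts 48-72 hrs at 37 degrees C before live-cell Renilla substrate is added and luminescence measured.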
# [8] = OV-KATE Cancer Cell Toxicity qHTS against the NCATS CANVASS Library (AID 1347345); conditions: OV-KATE cells viability, CellTiter-Glo luminescence, 72 h; series mostly up to 76 µM
# Outline: (§2)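 Per well, 1000 cells; exposure 72 h with compound at 11 final concentrations; readout CellTiter-Glo luminescence.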
# [9] = HPAF-II Cancer Cell Toxicity qHTS against the NCATS CANVASS Library (AID 1347346); conditions: HPAF-II viability, CellTiter-Glo ATP luminescence, 72 h; series mostly up to 76 µM; also: nearly all actives have a fitted effect of over 55% in size
# Outline: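 Luminescence from CellTiter-Glo, added after 72 h compound exposure and a 15 min room-temperature incubation, served as the viability readout. HPAF-II cells (1000/well) received an 11-point concentration series.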
# [10] = UWB1.289 Cancer Cell Toxicity qHTS against the NCATS CANVASS Library (AID 1347347); conditions: UWB1.289 viability, CellTiter-Glo luminescence, 72 h; series mostly up to 76 µM; also: nearly all actives have a fitted effect of over 60% in size
# Outline: as §2
# [11] = OV-SAHO Cancer Cell Toxicity qHTS against the NCATS CANVASS Library (AID 1347348); conditions: OV-SAHO viability, CellTiter-Glo luminescence, 72 h; series mostly up to 76 µM; also: nearly all actives have a fitted effect of over 55% in size
# Outline: as §2
# [12] = Panc-1005 Cancer Cell Toxicity qHTS against the NCATS CANVASS Library (AID 1347349); conditions: Panc-1005 viability, CellTiter-Glo luminescence, 72 h; series mostly up to 76 µM; also: nearly all actives have a fitted effect of over 60% in size
# Outline: as §2
# [13] = SW1088 Cancer Cell Toxicity qHTS against the NCATS CANVASS Library (AID 1347350); conditions: SW1088 viability, CellTiter-Glo luminescence, 72 h; series mostly up to 76 µM; also: nearly all actives have a fitted effect of over 75% in size
# Outline: as §2
# [14] = U-118MG Cancer Cell Toxicity qHTS against the NCATS CANVASS Library (AID 1347351); conditions: U-118MG viability, CellTiter-Glo luminescence, 72 h; series mostly up to 76 µM
# Outline: as §2
# [15] = COV-362 Cancer Cell Toxicity qHTS against the NCATS CANVASS Library (AID 1347352); conditions: COV-362 viability, CellTiter-Glo luminescence, 72 h; series mostly up to 76 µM
# Outline: (§3)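 Luminescent ATP read-out (CellTiter-Glo, 15min at room temperature) measures survival after cells face an 11-point compound series for 72 hours at 37 degrees C/5% CO2.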
# [16] = A2780 Cisplatin Sensitive Ovarian Cancer Cell Toxicity qHTS against the NCATS CANVASS Library (AID 1347353); conditions: A2780 ovarian cancer viability, ATPLite luminescence, 72 h; at 91.4 µM (top of the series) unless noted; also: nearly all actives have a fitted effect of over 60% in size
# Outline: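 Luminescent ATP content (ATPLite, 10 min at room temperature) served as the read-out after cells had been exposed to compounds for 72 hours at 37 °C. Dosing followed an 11-point concentration series.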
# [17] = UWB1.289-WTBRCA1 Cancer Cell Toxicity qHTS against the NCATS CANVASS Library (AID 1347354); conditions: UWB1.289-WTBRCA1 viability, CellTiter-Glo luminescence, 72 h; series mostly up to 76 µM
# Outline: as §3
# [18] = tested on: Zika virus NS2B-NS3 protease (linked); assay: 384 well plate NINDS AMC confirmatory qHTS for Zika virus inhibitors (AID 1347163); conditions: Recombinant NS2B-NS3 protease, Ac-VKTGKR-AMC fluorescence; also: potency is read from the fitted curve at half-maximal effect; nearly all actives have a fitted effect of over 50% in size
# Outline: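 Linked NS2B-NS3 protease (final 5 nM, 30 nM or 60 nM) was preincubated with compounds (final up to 1 mM) for ~15 minutes. Ac-VKTGKR-AMC substrate (final 30 microM) then reacted for 25 minutes at room temperature in the dark. Fluorescence (ex 355/em 460 nm) was normalized to no-enzyme and no-inhibitor controls.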
# [19] = tested on: Zika virus NS2B-NS3 protease (linked construct); assay: 384 well plate NINDS Rhodamine confirmatory qHTS for Zika virus inhibitors (AID 1347164); conditions: rhodamine-110 peptide substrate fluorescence; series mostly up to 100 µM; also: nearly all actives have a fitted effect of over 65% in size; also: potency is read from the fitted curve at half-maximal effect; as to activity change, negative = inhibition: top concentration of the series differs between compounds
# Outline: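 Compounds are incubated about 15 minutes with linked protease (5, 30 or 60 nM final). Rhodamine 110-tagged Ac-LKRR substrate (10 microM final) is added and fluorescence measured after 25 minutes.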
# Sequence of Lysine-specific demethylase 5B (Homo sapiens) (Q9UGL1 whole entry, looked up): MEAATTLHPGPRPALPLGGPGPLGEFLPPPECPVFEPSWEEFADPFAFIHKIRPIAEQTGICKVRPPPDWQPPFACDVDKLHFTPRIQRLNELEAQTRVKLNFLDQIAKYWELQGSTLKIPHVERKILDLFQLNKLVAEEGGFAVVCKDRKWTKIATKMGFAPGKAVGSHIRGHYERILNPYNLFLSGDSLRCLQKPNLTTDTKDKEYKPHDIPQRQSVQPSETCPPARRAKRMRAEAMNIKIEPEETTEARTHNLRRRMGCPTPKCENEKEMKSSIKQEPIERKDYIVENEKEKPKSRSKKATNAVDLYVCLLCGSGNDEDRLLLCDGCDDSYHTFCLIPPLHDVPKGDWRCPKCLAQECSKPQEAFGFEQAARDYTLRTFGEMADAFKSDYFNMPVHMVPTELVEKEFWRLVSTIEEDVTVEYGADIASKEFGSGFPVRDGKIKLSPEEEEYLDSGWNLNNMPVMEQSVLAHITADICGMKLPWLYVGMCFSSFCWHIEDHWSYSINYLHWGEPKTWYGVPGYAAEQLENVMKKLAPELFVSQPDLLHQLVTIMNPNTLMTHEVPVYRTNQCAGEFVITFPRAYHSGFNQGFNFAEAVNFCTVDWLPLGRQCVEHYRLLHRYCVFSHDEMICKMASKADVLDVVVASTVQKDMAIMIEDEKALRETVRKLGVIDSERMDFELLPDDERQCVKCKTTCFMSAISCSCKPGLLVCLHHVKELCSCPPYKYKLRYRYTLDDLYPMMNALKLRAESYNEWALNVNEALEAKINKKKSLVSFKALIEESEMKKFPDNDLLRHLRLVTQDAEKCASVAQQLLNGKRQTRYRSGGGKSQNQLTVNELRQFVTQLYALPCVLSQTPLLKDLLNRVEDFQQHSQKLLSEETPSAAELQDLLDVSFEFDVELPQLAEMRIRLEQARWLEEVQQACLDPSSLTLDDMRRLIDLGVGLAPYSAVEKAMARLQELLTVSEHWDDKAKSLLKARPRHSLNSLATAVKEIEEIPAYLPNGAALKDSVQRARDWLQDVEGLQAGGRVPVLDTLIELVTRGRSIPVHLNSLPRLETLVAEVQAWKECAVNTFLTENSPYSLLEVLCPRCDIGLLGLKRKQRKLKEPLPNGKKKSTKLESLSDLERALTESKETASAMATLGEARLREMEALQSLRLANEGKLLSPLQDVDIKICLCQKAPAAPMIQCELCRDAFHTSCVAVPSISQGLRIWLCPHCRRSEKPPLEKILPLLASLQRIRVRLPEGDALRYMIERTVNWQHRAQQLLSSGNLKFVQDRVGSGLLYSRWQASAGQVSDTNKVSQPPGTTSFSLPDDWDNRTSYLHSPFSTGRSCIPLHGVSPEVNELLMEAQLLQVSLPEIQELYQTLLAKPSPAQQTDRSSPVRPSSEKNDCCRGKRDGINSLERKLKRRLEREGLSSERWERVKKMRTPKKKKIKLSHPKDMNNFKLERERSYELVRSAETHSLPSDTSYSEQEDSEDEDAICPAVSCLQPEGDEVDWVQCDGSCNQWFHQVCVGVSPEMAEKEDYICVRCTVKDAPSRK
structure (smiles),measurement,setting,value
CC(C)NP(=O)(NC(C)C)OP(=O)(NC(C)C)NC(C)C,Potency,[1],inactive
COc1cc2c(cc1OC)[C@@]13CCN4CC5=CCO[C@H]6CC(=O)N2[C@H]1[C@H]6[C@H]5C[C@H]43,Potency,[2],inactive
same,Potency,[3],inactive
O=C1CC[C@@]2(O)C3Cc4ccc(O)c5c4C2(CCN3CC2CC2)[C@H]1O5 (stereo partly drawn),Potency,[1],inactive
O=c1ccc2[nH]cc(C3=CCNCC3)c2[nH]1,Potency,[4],44.1 µM (active)
same,outcome,[5],inactive
same,outcome,[6],inactive
same,Potency,[7],inactive
C[C@@](O)(COc1ccc(C#N)cc1)C(=O)Nc1ccc(C#N)c(C(F)(F)F)c1,Potency,[2],inactive
same,Potency,[3],inactive
CC(=O)OC12C(O)C(C)C3(O)C4C=C(C)C(=O)C4CC(CO)=CC3C1C2(C)C (stereo not drawn),Potency,[2],inactive
same,Potency,[3],inactive
C/C=C(\C)C(=O)OC1C(C)OC(OC2C(C)OC(OC3CCC4(C)C(=CCC5C4CCC4(C)C(C(C)OC6OC(COC7OC(CO)C(O)C(O)C7O)C(O)C(O)C6O)CCC54O)C3)CC2OC)C(O)C1OC (stereo not drawn),Potency,[2],inactive
same,Potency,[3],inactive
Cc1cccc(NC(=O)N[C@@H]2N=C(c3ccccc3)c3ccccc3N(C)C2=O)c1,Potency,[2],inactive
same,Potency,[3],inactive
NC(CCCCCP(=O)(O)O)C(=O)O (stereo not drawn),Potency,[1],inactive
CC(C)[C@@H](CN1CC[C@@](C)(c2cccc(O)c2)[C@@H](C)C1)NC(=O)[C@H]1Cc2ccc(O)cc2CN1,Potency,[2],inactive
same,Potency,[3],inactive
Cn1ncnc1COc1nn2c(-c3c(F)cccc3F)nnc2cc1C1CCC1,Potency,[2],inactive
same,Potency,[3],inactive
CC12CCC3C(CCC4(O)CC(O)CCC34C=O)C1(O)CCC2C1=CC(=O)OC1 (stereo not drawn),Potency,[3],inactive
c1ccc2c(c1)[I+]c1ccccc1-2,Potency,[1],inactive
O=C1C[C@@H]2OCC=C3CN4CC[C@]56c7ccccc7N1[C@H]5[C@H]2[C@H]3C[C@H]46,Potency,[2],inactive
same,Potency,[3],inactive
same,outcome,[8],inactive
same,outcome,[9],inactive
same,outcome,[10],inactive
same,outcome,[11],inactive
same,outcome,[12],inactive
same,outcome,[13],inactive
same,outcome,[14],inactive
same,outcome,[15],inactive
same,outcome,[16],inactive
same,outcome,[17],inactive
CC(C)(O)[C@H]1O[C@H]2CC[C@@]3(C)[C@@](O)(CC[C@H]4Cc5c([nH]c6ccccc56)[C@@]43C)C2=CC1=O,Potency,[3],inactive
COc1c(C(C)C)cc2c(c1O)[C@@]1(C(=O)O)CCCC(C)(C)C1CC2 (stereo partly drawn),Potency,[2],6.31 µM (active)
same,Potency,[3],inactive
same,Potency,[4],9.67 µM (active)
same,Potency,[7],inactive
CN(C)[C@@H]1C(=O)C(C(N)=O)=C(O)[C@@]2(O)C(=O)C3=C(O)c4c(O)ccc(Cl)c4[C@@](C)(O)[C@H]3C[C@@H]12,Potency,[18],0.562 µM (active)
CCN1CC2(COC)C3[C@@H](OC)C4C1C3(C1C[C@]3(O)[C@H](OC(=O)c5ccccc5)C1[C@]4(OC(C)=O)[C@@H](O)[C@@H]3OC)[C@H](OC)C[C@H]2O (stereo partly drawn),Potency,[2],89.1 µM (active)
same,Potency,[3],inactive
same,Potency,[4],inactive
same,Potency,[7],inactive
COc1ccc2c(c1)/C(=C/c1cnc[nH]1)C(=O)N2,Potency,[1],inactive
CCCN1CCC[C@@H](c2cccc(O)c2)C1,Potency,[1],inactive
COc1ccc2c(c1)C13CCCCC1C(C2)N(C)CC3 (stereo not drawn),Potency,[1],inactive
CC(C)[C@@]1(NC(=O)[C@@H]2C[C@@H]3c4cccc5[nH]cc(c45)C[C@H]3N(C)C2)O[C@@]2(O)[C@@H]3CCCN3C(=O)[C@H](Cc3ccccc3)N2C1=O,Potency,[1],inactive
CCN(CCCl)Cc1ccccc1Br,Potency,[1],inactive
O=C(O)c1ccnc2cc(C(OCCN3CCCCC3)c3ccccc3Cl)[nH]c12 (stereo not drawn),Potency,[3],inactive
CCN1C[C@]2(COC)[C@H](O)C[C@H](OC)[C@]34[C@@H]5C[C@]6(O)[C@H](OC(=O)c7ccccc7)[C@@H]5[C@@](O)([C@H]([C@H](OC)[C@H]23)[C@@H]14)[C@@H](O)[C@@H]6OC,Potency,[3],inactive
CC1=C2C[C@H]3[C@@H](CC=C4C[C@@H](O)CC[C@@]43C)[C@@H]2CC[C@]12O[C@@H]1C[C@H](C)CN[C@H]1[C@H]2C,Potency,[2],inactive
same,Potency,[3],inactive
CCCCCOc1cc2c(cc1-c1cc(/C=C/C(=O)O)ccc1O)C(C)(C)CCC2(C)C,Potency,[2],2.51 µM (active)
same,Potency,[3],3.16 µM (active)
same,Potency,[4],2.21 µM (active)
same,Potency,[18],25.1 µM (active)
same,Potency,[19],inactive
same,outcome,[5],inactive
same,outcome,[6],inactive
O=C1OC2(c3cc(Br)c(O)cc3Oc3c2cc(Br)c(O)[c]3[Hg])c2ccccc21 (stereo not drawn),Potency,[4],inactive
same,"activity change, negative = inhibition",[7],-7.05% [at 0.566 µM]
COc1ccc2[nH]cc(CCN)c2c1,Potency,[3],inactive
same,Potency,[1],inactive
same,outcome,[8],inactive
same,outcome,[9],inactive
same,outcome,[10],inactive
same,outcome,[11],inactive
same,outcome,[12],inactive
same,outcome,[13],inactive
same,outcome,[14],inactive
same,outcome,[15],inactive
same,outcome,[16],inactive [at 46.1 µM]
same,outcome,[17],inactive
CN(C(=O)Cc1ccc(Cl)c(Cl)c1)C(CN1CCCC1)c1cccc(OCC(=O)O)c1 (stereo not drawn),Potency,[1],inactive
C[C@@]1(C(=O)O)CC[C@]2(C)CC[C@]3(C)C4=CC(=O)c5cc(O)c(O)cc5[C@]4(C)CC[C@@]3(C)[C@@H]2C1,Potency,[2],3.98 µM (active)
same,Potency,[3],7.94 µM (active)
same,Potency,[4],1.36 µM (active)
same,Potency,[18],56.2 µM (active)
same,Potency,[19],1.12 µM (active)
same,outcome,[5],inactive
same,outcome,[6],inactive
same,Potency,[7],inactive
COC(=O)C1(C)CCC(O)C2(C)c3cc(O)c(C(C)C)cc3C(O)C(OC(C)=O)C12 (stereo not drawn),Potency,[2],inactive
same,Potency,[4],27.1 µM (active)
same,Potency,[7],inactive
CCCN(CCC)[C@@H]1CCc2cccc(O)c2C1,Potency,[1],inactive
